The list is not random: actives were taken first. Their share in the collection is about 2.3%.
Mcl1-Bid inh: Mcl-1/Bid binding inhibitors, primary screen, biochemical, TR-FRET, 1536-well. 220,000 compounds, 0.97% hits. inhibition, % at 21.7 µM. Induced myeloid leukemia cell differentiation protein Mcl-1 (Homo sapiens), Q07820. TR-FRET Mcl-1/Bid-Dy647 peptide binding;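 active means compounds that cut the binding signal by more than half at the single screening dose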;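 further: His-tagged Mcl-1 with europium anti-His antibody binding Bid BH3 peptide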
Target sequence (Q07820 whole entry, looked up): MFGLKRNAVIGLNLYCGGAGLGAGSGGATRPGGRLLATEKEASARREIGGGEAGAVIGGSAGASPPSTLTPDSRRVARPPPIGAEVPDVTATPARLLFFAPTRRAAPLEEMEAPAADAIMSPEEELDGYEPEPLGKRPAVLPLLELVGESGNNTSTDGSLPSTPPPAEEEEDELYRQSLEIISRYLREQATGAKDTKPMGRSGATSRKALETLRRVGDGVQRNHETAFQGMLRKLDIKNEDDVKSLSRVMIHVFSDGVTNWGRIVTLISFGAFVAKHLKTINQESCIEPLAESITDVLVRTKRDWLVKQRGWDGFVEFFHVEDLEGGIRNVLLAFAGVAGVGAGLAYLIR
MCL1 BIM primary: inhibitors of MCL1 binding to BIM-BH3, primary screen, biochemical, fluorescence polarization. Induced myeloid leukemia cell differentiation protein Mcl-1 (Homo sapiens), Q07820. GST-MCL1 / FITC-Bim-BH3 fluorescence polarization. inhibition, % at 10.9 µM. 320,000 compounds, 0.68% hits;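 active means inhibition above the mean inhibition of all tested compounds plus 3 SD, set per campaign, cut at about 40% in these data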;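 further: higher means more loss of mP so more displacement of Bim peptide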
Mcl-1 Bim block: inhibitors of Bim peptide binding to Mcl-1, primary screen, biochemical, bead-based flow cytometry, multiplex | inhibition, % at 10 µM | Bim peptide-Mcl-1 binding | 190,000 compounds, 0.1% hits | Induced myeloid leukemia cell differentiation protein Mcl-1 (Homo sapiens), Q07820 | AID 1009, 2008; in the data active means inhibition above about 40%
GLD-1 RNA inh: GLD-1/TGE RNA complex disruptors, primary screen, biochemical, fluorescence polarization | inhibition, % at 5.96 µM | 320,000 compounds, 0.44% hits | purified GLD-1 + fluorescein TGE RNA | Female germline-specific tumor suppressor gld-1 (Caenorhabditis elegans), Q17339;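 active means percent inhibition above a per-plate cutoff, the plate mean of test compounds plus 3 SD, cut at about 30% in these data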
BCLXL inh: inhibitors of human Bcl-xL, primary screen, biochemical, fluorescence polarization, HTS. Bcl-2-like protein 1 (Homo sapiens), Q07817. GST-Bcl-xL / FITC-Bim BH3 peptide fluorescence polarization. inhibition, % at 10.9 µM. 320,000 compounds, 0.7% hits;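 active means inhibition above the mean of all tested compounds plus 3 SD, cutoff set per campaign, cut at about 30% in these data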;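 further: inhibitors lower millipolarization by displacing the labeled peptide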
Mcl1 Noxa PPI: Mcl-1/Noxa binding inhibitors, primary screen, biochemical, TR-FRET, 1536-well; TR-FRET Mcl-1/Noxa peptide binding, 2 h; AID 1022, 2008; inhibition, % at 21.7 µM; 220,000 compounds, 1.5% hits; Induced myeloid leukemia cell differentiation protein Mcl-1 (Homo sapiens), Q07820;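 active means compounds that cut the protein-peptide binding signal by more than 50% relative to plate controls in a single-dose test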;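 further: His-tagged Mcl-1 with rhodamine Noxa BH3 peptide and terbium anti-His antibody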
Hits are given with their value; i = inactive; nt = no result given.

SMILES | Mcl1-Bid inh | MCL1 BIM primary | Mcl-1 Bim block | GLD-1 RNA inh | BCLXL inh | Mcl1 Noxa PPI
CC1CCN(c2nc3ccc(C(=O)NCCCN4CCCCC4C)cc3s2)CC1 (stereo unspecified) | nt | i | nt | i | i | nt
Cn1c(=O)c2c(nc(NCc3ccco3)n2CC(O)COc2ccccc2)n(C)c1=O (stereo unspecified) | i | i | i | i | i | 81
COc1ccc2ccccc2c1C1CC(=O)N2CN(C3CCCCC3)CSC2=C1C#N (stereo unspecified) | i | i | i | i | i | 63
CCCn1c(N)c(C(=O)CSc2nnc(-c3ccoc3C)n2C)c(=O)n(C)c1=O | nt | i | nt | i | i | nt
COc1ccc(CNC(=O)CN2CCN(S(=O)(=O)c3ccccc3)CC2)cc1 | nt | i | nt | i | i | nt
CCOc1ccc(N2C=Nc3ccc(OCC)cc3C2)cc1 | nt | i | nt | i | i | nt
O=C1/C(=C\c2ccccn2)SC(=S)N1c1ccc(S(=O)(=O)Nc2nccs2)cc1 | i | i | nt | i | i | 82.2
CCCn1c(CN2CCN(C(=O)OCC)CC2)nc2cc(NC(=O)CC)ccc21 | nt | i | nt | i | i | nt
S=c1[nH]nc(-c2cc(-c3ccccc3)n[nH]2)n1/N=C/C(Br)=C/c1ccccc1 | i | i | nt | i | i | 75.8
COc1ccc(CN2CCN(c3ccccn3)CC2)c(OC)c1 | 56 | i | i | i | i | i
O=C(O)C1=C[C@H](C2CC2)C[C@H](OCCCCO)O1 | i | i | 44 | i | i | i
CC1CN(Cc2ccccc2Cl)CC(C)O1 (stereo unspecified) | 51 | i | i | i | i | i
COC(=O)CCC(=O)OC1(C)C(=O)C2=CN(C3CCCC3)C(c3ccc(OC)cc3)=CC2=C(Br)C1=O (stereo unspecified) | i | i | nt | i | 34 | i
CCSc1nc2ccccc2n1CC(N)=O | i | i | i | i | i | i
COc1ccc(OCc2cc(C(=O)NC(C)c3csc(C)n3)no2)c(Cl)c1 (stereo unspecified) | nt | i | nt | i | i | nt
CN(C)/C=C/C(=O)c1ccc(Cl)cc1Cl | i | i | i | i | i | i
O=C1NC2(CCCC2)C(=O)N1CC(=O)N(Cc1ccccc1)c1ccccc1 | nt | i | nt | i | i | nt
Cc1c(C(=O)OCc2ccc(F)cc2)sc2nc3n(c(=O)c12)CCC3 | nt | i | nt | i | i | nt
CN(C)c1ccc(NC(=O)COC(=O)Cn2nnc3ccccc32)cc1 | i | i | i | i | i | 71
COc1ccc(OC)c(NC(=O)CCN2CC(C)CC(C)C2)c1 (stereo unspecified) | nt | i | nt | i | i | nt
Cc1occc1C(=O)NNC(=O)Nc1ccc([N+](=O)[O-])cc1 | 82.1 | i | i | i | i | i
CCN(CC)c1ccc(NC(=O)Nc2cccc(C(C)=O)c2)cc1 | i | i | i | i | i | 86
Cc1ccc(/C=C2/SC(=S)N(c3ccc(S(=O)(=O)Nc4nccs4)cc3)C2=O)cc1 | i | i | nt | i | i | 56.3
CC(=O)c1ccc(N(C(=O)c2csnn2)C(C(=O)NC2CCCC2)c2ccccc2)cc1 (stereo unspecified) | nt | i | nt | i | i | nt
CCCCC1=CC2=C(c3ccco3)C(=O)C(C)(OC(=O)c3ccc(OC)cc3)C(=O)C2=CN1Cc1ccc(OC)cc1 (stereo unspecified) | i | nt | nt | nt | nt | i
c1ccc(Nc2nc(-c3ccccc3)nc3ccccc23)cc1 | nt | i | nt | i | i | nt
O=C1CN(C(=O)CNCc2ccccc2)c2ccccc2N1 | 69.3 | i | nt | i | i | i
O=C1C2C3C=CC(C2C(=O)N1c1cccc(O)c1)C1C2C(=O)N(c4cccc(O)c4)C(=O)C2C31 (stereo unspecified) | i | i | i | i | i | 94.1
Cc1nc2ccccc2c2c(N)c3ccccc3n12 | i | i | i | i | 35 | i
COc1cc(CNc2ccc(N3CCCC3)cc2)ccc1OCc1ccccc1F | i | i | i | i | i | 57
